# Source: PubChem BioAssay
# Only some compounds are listed: those with a hit (about 3.3% of all), similar ones and a draw of the others.
# FAK blocker: FAK (human) kinase inhibition; Q05397; biochemical FAK kinase activity assay; inhibition, %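 (tested at 7 µM)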; hit rate 0.84% among 97,000; in the data active = inhibition above about 19%
# ERa SRC1 inh: ER-alpha (human) coactivator binding inhibition | inhibition, % at 25.6 µM | TR-FRET ER-alpha LBD / SRC-1 peptide, estradiol-bound | hit rate 1.7% among 86,000 | AID 629; in the data active = inhibition above about 50%
# Smad3 inh: Smad3 (human) transcription factor binding inhibition. TR-FRET Smad3/Dy647-FoxH1 peptide binding, europium anti-His. inhibition, % at 25 µM. hit rate 0.29% among 88,000;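 active = compounds that reduce the energy-transfer binding signal between the protein and its labelled peptide by more than half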
# ERa SRC1 pot: ER-alpha (human) coactivator binding potentiation; P03372; hit rate 1.3% among 86,000; coactivator binding (% of control), % at 25.6 µM; TR-FRET ERalpha-LBD/SRC-Cy5 coactivator binding, 2 h; 100 = basal binding, no effect; in the data active = activity above about 200%;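 note: binding measured in presence of low estradiol as agonist stimulus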
# ERb SRC1 inh: ER-beta (human) coactivator binding inhibition | Q92731 | TR-FRET ER-beta LBD / SRC1-Cy5 peptide binding; receptor agonist-loaded with 1 µM estradiol | inhibition, % at 25.6 µM | hit rate 1.3% among 86,000 | AID 633;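 active = compounds whose percent inhibition of the receptor-coactivator binding signal exceeds about 50% in the single-dose screen, limit read from the data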
# Candida biofilm: kills Candida albicans biofilms | C. albicans biofilm + clotrimazole, Alamar Blue | inhibition, % at 6 µM | hit rate 0.14% among 85,000;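 active = inhibition above 20%; inactive = inhibition below 20%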;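 note: preformed 24 hr biofilms exposed to compound for 48 hr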
# Hits are given with their value; - = inactive; . = no result shown; [ ] = another dose, or the depositor's remark.
SMILES,FAK blocker,ERa SRC1 inh,Smad3 inh,ERa SRC1 pot,ERb SRC1 inh,Candida biofilm
O=C(COC(=O)c1ccccc1NC(=O)c1ccco1)Nc1ccc2c(c1)OCO2,-,71[fluorescence artefact?],-,-,-,-
O=c1[nH]c2cc3c(cc2cc1C(c1nnnn1C1CCCC1)N1CCCc2ccccc21)OCCO3 (centres undefined),.,-,-,-,-,-
CCCSc1nnc(NC(=O)Nc2ccc(F)cc2)s1,.,-,-,247,-,-
Cn1ccnc1SCC(=O)Nc1sccc1C#N,-,67[fluorescence artefact?],-,-,-,-
CCN(CC)c1ccc2c(c1)oc(=O)c1c(Cl)cc(=O)oc12,-,-,-,309,-,-
COc1nc(-c2ccccc2)ccc1-c1noc(-c2cccnc2)n1,-,-,-,487[fluorescence artefact?],-,-
COc1ccc(NC(=O)CSc2ccc3c4c(cccc24)C(=O)c2ccccc2-3)cc1,-,.,.,.,.,.
COc1ccc(C)cc1-n1nnnc1SCC(=O)c1ccc2c(c1)OCCO2,-,-,-,233,-,-
Cn1c(=O)c2c(nc(CN3CCc4ccccc4C3)n2CC(=O)c2ccccc2)n(C)c1=O,-,-,-,-,-,-
COc1ccc(-n2nnnc2SCC(=O)Nc2ccc3c(c2)OCCO3)cc1OC,-,-,-,210,-,-
CCc1cc2cc(C(=O)Nc3ccccc3F)sc2s1,-,-,-,-,-,-
c1nc(NCCN2CCOCC2)c2c3c(sc2n1)CCCCC3,-,-,-,-,-,-
NC(=O)c1ccsc1NC(=O)COC(=O)Cc1ccsc1,-,55[fluorescence artefact?],-,-,60,-
COc1nnc(-c2ccc(N3CCCCC3)c(NC(=O)C3CCCCC3)c2)c2ccccc12,-,-,-,-,-,-
Cc1ccc(O)c(C(=O)c2cnc3c(c2)CN(C)C(=O)N3)c1,-,.,.,.,.,.
COc1cc2cc(CN(Cc3nnnn3Cc3ccco3)C3CCCCC3)c(=O)[nH]c2cc1OC,-,-,-,-,-,-
CCOC(=O)c1cnc(SCC(=O)Nc2nnc(CC)s2)nc1N,-,-,-,235,-,-
COC(=O)c1sccc1NC(=O)Cn1nnc(-c2ccc(C)cc2)n1,-,-,-,212,-,-
CC(C)CSc1nc2c(c(=O)[nH]c(=O)n2C)n1CC(O)COc1cccc2ccccc12 (centres undefined),-,-,-,-,56,-
O=C(O)c1ccccc1OCCOc1ccccc1C(=O)O,-,-,-,-,-,-
COc1cc2c3nnc(-c4ccc(F)cc4)c-3cn(Cc3ccc(C)cc3)c2cc1OC,-,-,-,591[fluorescence artefact?],51[fluorescence artefact?],-
CCOc1ccc2nc(NCCNC(=O)Nc3ccccc3)c(C#N)cc2c1,-,-,-,-,-,-
COc1ccc(-c2cc(C(F)(F)F)nc(SCC(=O)Nc3sc4c(c3C#N)CCC4)n2)cc1,-,.,.,.,.,.
CCN1CCN(c2cc(C)c3cc(NC(=O)c4cccnc4Cl)ccc3n2)CC1,-,-,-,-,-,-
N#Cc1cc2ccccc2nc1SCc1ccccn1,-,-,-,-,-,-
SMILES,FAK blocker,ERa SRC1 inh,Smad3 inh,ERa SRC1 pot,ERb SRC1 inh,Candida biofilm
Cc1ccc(S(=O)(=O)N2CCCN(c3nc4cc(C)ccc4cc3C#N)CC2)cc1,-,-,-,350[fluorescence artefact?],-,-
Cc1cc(=O)[nH]c(SCC(=O)Nc2nc3c(s2)CCCC3)n1,-,-,-,-,77.8,.
CCOC(=O)c1cnc2sc3c(n2c1=O)CCCC3,-,-,-,-,-,-
Cc1oc2cc(O)cc(C)c2c(=O)c1-c1cnn(-c2ccccc2)c1,-,-,-,235.5[fluorescence artefact?],-,-
O=C(CSc1ccccn1)Nc1nc2ccc(Br)cc2s1,-,.,.,.,.,.
COc1ccc(N(CC(=O)Nc2ccc3c(c2)OCCO3)S(=O)(=O)c2c(C)noc2C)cc1,-,-,-,-,99[fluorescence artefact?],-
O=C(Nc1ccncc1)C1c2ccccc2Oc2ccccc21,-,97.9[fluorescence artefact?],-,-,-,-
O=C(CSc1nnc(-c2ccc(Cl)cc2)o1)N1CCN(c2ccccc2)CC1,.,73[fluorescence artefact?],-,-,54,-
COC(=O)C1C(=O)C2=C(CC1C)NC(C)=C(C(=O)OC(C)C)C2c1ccc(C)o1 (centres undefined),-,-,-,-,-,-
N[C@@H]1[C@H](C(=O)O)[C@@H]2C=C[C@H]1C2,.,.,-,.,.,.
CC(C)O/C(=N\S(=O)(=O)c1ccc(Cl)cc1)c1ccccc1,-,-,-,-,-,-
CC(C)c1nnc(NC(=O)C2CCN(c3nc4ccccc4s3)CC2)s1,.,67[fluorescence artefact?],-,-,-,-
CCCCOC(=O)Cn1c(=N)n(CCN2CCOCC2)c2ccccc21,-,-,-,-,-,-
COc1ccc(OC)c(N(CC(=O)Nc2cccnc2)S(=O)(=O)c2ccccc2)c1,-,-,-,-,-,-
Cc1cc(C)c(NC(=O)Cn2cc3c(n2)CCCC3)c(C)c1,.,99[fluorescence artefact?],-,-,-,-
